From PubChem BioAssay (Tox21)
Several values for one entry are separate records, joined by “and”; a condition that tells them apart may be missing. Equal entries are not always repeated. Inconclusive results are not listed. Where a call stands in place of a potency, no number is given. Some structures have more than one record in an assay (separate samples or runs), and their calls can disagree. Activity calls are given as the source filed them. The call rests on the fitted dose curve.

assay: Nuclear factor erythroid 2-related factor 2/antioxidant responsive element (Nrf2/ARE) small molecule agonists: luciferase reporter gene qHTS assay in human keratinocytes (AID 1919969); details: KeratinoSens HaCaT ARE-luciferase, luminescence, 24 h; series mostly up to 92.4 µM; further: nearly all actives have a fitted effect of over 35% in size
Description: National Center for Advancing Translational Sciences [NCATS]
Division of Preclinical Innovation [DPI]
U.S. Environmental Protection Agency [EPA]
National Institutes of Environmental Health Sciences [NIEHS]
National Toxicology Program [NTP]
U.S. Food and Drug Administration [FDA]
Oxidative stress has been implicated in the pathogenesis of a variety of diseases ranging from cancer to neurodegeneration. The antioxidant response element (ARE) signaling pathway plays an important role in the amelioration of oxidative stress. The KeratinoSens (Givaudan, Switzerland) is an in vitro test method which quantifies luciferase induction as a measure of activation of Keap1-Nrf2-antioxidationt/electrophile response element (ARE) dependant pathway in HaCaT human keratinocytes stably transfected with a selectable plasmid. The KeratinoSens assay is a cell-based assay with a reporter cell line to detect potential skin sensitizers by their ability to induce the Nrf2/ARE-response. The activation of the report gene under culture conditions can be detected by ONE-Glo Luciferase Assay System (Promega, Madison, WI). This cell line has been used to screen the Tox21 10K compound library to identify agonists that induce oxidative stress. The cytotoxicity of the Tox21 compound library against the KS-ARE cell line was tested in parallel by measuring the cell viability using CellTiter- Fluor assay system (Promega, Madison, WI) in the same wells.
HaCaT derived cell line KeratinoSens were dispensed at 1,500 cells/5uL/well in 1536-well white wall/solid bottom plates using a Multidrop Combi (ThermoFisher Scientific, Waltham, MA) dispenser. After the assay plates were incubated at 37 C/5% CO2 for 5 h, 23 nL of compounds dissolved in DMSO, positive controls or DMSO only was transferred to the assay plate by a pintool workstation (Kalypsys, San Diego, CA). The plates were incubated at 37 C/5% CO2 for 23 h, followed by addition of 1uL/well of CellTiter-Fluor reagent into the assay plates using a Flying Reagent Dispenser (Aurora Discovery, San Diego, CA) for cell viability readout that measures cytotoxicity. After 1 h incubation at 37 C/5% CO2 the fluorescence intensity was measured using a ViewLux (PerkinElmer, Shelton, CT) plate reader. Then 4uL/well of One-Glo were added using a Flying Reagent Dispenser. After the plates were incubated at room temperature for 30 min, the luminescence intensity in the assay plates was measured using ViewLux plate reader.
Potency means the concentration at half of the fitted maximal effect.

Structure (SMILES) | Potency
Cc1ccccc1C=O | inactive
CN(N=O)C(=O)N[C@@H]1[C@@H](O)[C@H](O)[C@@H](CO)O[C@@H]1O | inactive
O=C(Cl)c1cccc(C(=O)Cl)c1 | inactive
C[C@]12CC[C@@H]3c4ccc(O)cc4C[C@@H](CCCCCCCCCS(=O)CCCC(F)(F)C(F)(F)F)[C@H]3[C@@H]1CC[C@@H]2O (stereo not given in full) | inactive
O=C(O)CCCCCCCC(=O)O | inactive
NC(=O)OCC(COC(N)=O)c1ccccc1 | inactive
CC1=CC2C3CC(C=C3C)C2C1 (stereo not given) | inactive
O=C1c2c(O)cccc2Cc2cccc(O)c21 | inactive
O=C(O)c1ccccc1 | inactive
C=C(CC(=O)O)C(=O)O | inactive
CCc1ccc(CCOc2ccc(CC3SC(=O)NC3=O)cc2)nc1 (stereo not given) | 27.3 µM (active) and inactive
NC1CCCCC1 | inactive
O=C(c1cc(O)c(O)c(O)c1)c1ccc(O)c(O)c1O | inactive
CN1C(C(=O)Nc2ccccn2)=C(O)c2ccccc2S1(=O)=O | inactive
CCCCCCCC(=O)OC | inactive
C/C=C(C)/C=C/C=C(C)C | 60.4 µM (active) and 54.5 µM (active)
NC(=O)/N=N/C(N)=O | inactive
CCCCCCC(=O)O | inactive
NC(N)=NC(=O)c1nc(Cl)c(N)nc1N | inactive
COc1ccc(C(=O)c2ccccc2O)c(O)c1 | inactive

Structure (SMILES) | Potency
CCN(CC)C(=S)SSC(=S)N(CC)CC | inactive
C[C@@H](O)[C@H]1C(=O)N2C(C(=O)O)=C(S[C@@H]3CN[C@H](C(=O)N(C)C)C3)[C@H](C)[C@H]12 | inactive
CN1C(=O)CC[C@H]1c1cccnc1 | inactive
CCCCCCC=O | inactive
CC(O)CO (stereo not given) | inactive
CC(=O)c1ccccn1 | inactive
CC(=O)OC[C@H]1O[C@@](COC(C)=O)(O[C@H]2O[C@H](COC(C)=O)[C@@H](OC(C)=O)[C@H](OC(C)=O)[C@H]2OC(C)=O)[C@@H](OC(C)=O)[C@@H]1OC(C)=O | inactive
CCCCCCOCCO | inactive
Nc1ccc2c(c1)C(=O)c1ccccc1C2=O | 756 nM (active) and 243 nM (active)
COc1cc(O)c(C(=O)c2ccccc2)cc1S(=O)(=O)O | inactive
CN(C)CCOC(C)(c1ccccc1)c1ccccn1 (stereo not given) | inactive
CC(C)[C@@H]1CC[C@@H](C)C[C@H]1O | inactive
CC(O)COc1ccccc1 (stereo not given) | inactive
CC1(C)NC(=O)N(c2ccc([N+](=O)[O-])c(C(F)(F)F)c2)C1=O | inactive
COC(=O)c1ccccc1 | inactive
CCCCCCCCCCC=CC1CC(=O)OC1=O (stereo not given) | inactive
CC1(C)OC(=O)NC1=O | inactive
CCCCCCCCCCCCCCCCCC(=O)OCC(O)CO (stereo not given) | inactive
CCCCC(CC)COC(=O)CS (stereo not given) | inactive
CCCCOCCOC(=O)c1ccccc1C(=O)OCCOCCCC | 23.8 µM (active) and 68.6 µM (active)
